# A number with no mark means an inactive call. Inconclusive results are not listed. Where a call stands in place of a potency, no number is given. The source made the active and inactive calls. Unless noted, the call rests on the fitted dose curve; in most records, active means well fitted curve in the direction sought with a large enough effect in the repeat runs; inconclusive means weak or mixed curves; inactive means flat fitted curve, though single readings scatter.
# How the values were obtained:
# [1] = qHTS assay to test for compound auto fluorescence at 535 nm (green) in HEK293 cells (AID 720680)
# [2] = qHTS assay to test for compound auto fluorescence at 460 nm (blue) in HEK293 cell free culture (AID 720681); further: potency means the concentration at half of the fitted maximal effect
# In short: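 Compounds were added to cell-free DMEM with 10% FBS and fluorescence read directly. The blue channel used 405 nm excitation and 460 nm emission, with triamterene as the reference fluorophore.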
# [3] = qHTS assay to test for compound auto fluorescence at 535 nm (green) in HEK293 cell free culture (AID 720682)
# In short: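 Each library compound, or DMSO control, is added by pintool to medium alone, comprising DMEM and 10% FBS. Emission at 535 nm following 485 nm excitation is quantified against fluorescein.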
# [4] = qHTS assay to test for compound auto fluorescence at 590 nm (red) in HEK293 cell free culture (AID 720683)
# In short: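 Cell-free wells of DMEM with 10% FBS received compound, and intrinsic fluorescence was read at excitation/emission 540/590 nm. Values expressed as equivalence to Rose Bengal sodium.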
# [5] = qHTS assay to test for compound auto fluorescence at 590 nm (red) in HepG2 cell free culture (AID 720684)
# In short: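 Compounds are added to culture medium (MEM, 10% FBS) lacking cells, then fluorescence is read at excitation 540 nm, emission 590 nm, with Rose Bengal sodium as the equivalency standard.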
# [6] = qHTS assay to test for compound auto fluorescence at 460 nm (blue) in HepG2 cell free culture (AID 720685); further: potency means the concentration at half of the fitted maximal effect
# In short: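 Compound (23 nL) or DMSO pinned into cell-free MEM with 10% FBS; blue fluorescence read at 405/460 nm excitation/emission, expressed as auto-fluorescence equivalency to triamterene.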
# [7] = qHTS assay to test for compound auto fluorescence at 535 nm (green) in HepG2 cell free culture (AID 720686)
# [8] = qHTS assay to test for compound auto fluorescence at 460 nm (blue) in HepG2 cells (AID 720687); further: potency means the concentration at half of the fitted maximal effect
# In short: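 HepG2 cells in MEM with 10% FBS, attached overnight at 37 C, were exposed to compound or DMSO for 1 hr at 37 C, 5% CO2. Blue fluorescence was read at 405/460 nm, with triamterene as reference fluorophore.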
# [9] = target: Glucocorticoid receptor (Homo sapiens) (UniProt P04150); test: qHTS assay to identify small molecule antagonists of the glucocorticoid receptor (GR) signaling pathway (AID 720692; active means well fitted inhibition curve with a large enough effect in the signal ratio in the repeat runs, not every such curve was filed as active; the % refers to the signal ratio; further: potency means the concentration at half of the fitted maximal effect)
# In short: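 HeLa GR-bla cells; cmpd + dex 5 nM final, 18 h 37 C; LiveBLAzer B/G FRET substrate 2 h RT; fluorescence intensity read. Antagonist mode, qHTS.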
# [10] = target: Glucocorticoid receptor (Homo sapiens) (UniProt P04150); test: qHTS assay to identify small molecule agonists of the glucocorticoid receptor (GR) signaling pathway (AID 720691; active means well fitted activation curve with a large enough effect in the signal ratio in the repeat runs, not every such curve was filed as active; the % refers to the signal ratio); settings: GR-bla HeLa, beta-lactamase reporter ratio, 18 h; activation: at 62.4 µM (top of the series)
# In short: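 Fluorescence intensity from LiveBLAzer B/G FRET substrate (2 h, room temperature) reports beta-lactamase expression driven by the glucocorticoid response element in GR-bla HeLa cells after 18 h compound exposure at 37 C.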
# Tags describe the fitted curve by direction and shape or compound fluorescence and quenching.
# Chain of Glucocorticoid receptor (Homo sapiens) (P04150 whole entry, looked up): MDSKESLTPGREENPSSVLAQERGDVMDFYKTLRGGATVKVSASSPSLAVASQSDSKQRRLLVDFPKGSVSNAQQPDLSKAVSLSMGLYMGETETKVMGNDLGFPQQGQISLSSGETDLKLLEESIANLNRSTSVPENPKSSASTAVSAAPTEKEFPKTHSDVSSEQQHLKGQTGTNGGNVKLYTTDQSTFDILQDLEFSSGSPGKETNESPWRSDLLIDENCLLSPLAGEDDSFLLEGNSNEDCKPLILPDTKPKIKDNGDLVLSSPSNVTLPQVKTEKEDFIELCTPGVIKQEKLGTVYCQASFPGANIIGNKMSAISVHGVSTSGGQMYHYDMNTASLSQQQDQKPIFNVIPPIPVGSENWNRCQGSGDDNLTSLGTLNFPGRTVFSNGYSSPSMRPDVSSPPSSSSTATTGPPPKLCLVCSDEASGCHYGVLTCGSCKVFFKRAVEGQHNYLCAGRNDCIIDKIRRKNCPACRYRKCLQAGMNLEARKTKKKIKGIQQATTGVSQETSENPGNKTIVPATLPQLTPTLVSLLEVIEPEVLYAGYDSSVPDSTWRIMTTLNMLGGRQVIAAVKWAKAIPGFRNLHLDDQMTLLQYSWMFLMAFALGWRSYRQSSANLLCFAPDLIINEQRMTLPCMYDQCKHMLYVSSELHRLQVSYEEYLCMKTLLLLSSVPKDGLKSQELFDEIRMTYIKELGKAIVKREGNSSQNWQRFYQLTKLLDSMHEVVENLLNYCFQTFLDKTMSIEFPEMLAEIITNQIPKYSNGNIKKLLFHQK
compound,measurement,setting,value
CC(C)c1cccc(C(C)C)c1N1C(=O)c2ccc(O)cc2C1=O,Potency,[1],inactive
same,Potency,[2],35.5 µM (active)
same,Potency,[3],inactive
same,Potency,[4],inactive
same,Potency,[5],inactive
same,Potency,[6],39.8 µM [fluorescent] (active)
same,Potency,[7],inactive
same,Potency,[8],35.5 µM [fluorescent] (active)
same,Potency,[9],38.9 µM (active)
NCCCCCCNCCCCCCN,Potency,[1],inactive
same,Potency,[2],inactive
same,Potency,[3],inactive
same,Potency,[4],inactive
same,Potency,[5],inactive
same,Potency,[6],inactive
same,Potency,[7],inactive
same,Potency,[8],inactive
same,Potency,[10],inactive
same,Potency,[9],inactive
COc1ccc2sc(C(=O)Nc3nnn[nH]3)c(OC(C)C)c2c1,Potency,[1],inactive
same,Potency,[2],inactive
same,Potency,[3],inactive
same,Potency,[4],inactive
same,Potency,[5],inactive
same,Potency,[6],inactive
same,Potency,[7],inactive
same,Potency,[8],inactive
same,Potency,[10],inactive
CCC(C)c1cc([N+](=O)[O-])cc([N+](=O)[O-])c1OC(=O)OC(C)C (stereo not given),Potency,[1],inactive
same,Potency,[2],inactive
same,Potency,[3],inactive
same,Potency,[4],inactive
same,Potency,[5],inactive
same,Potency,[6],inactive
same,Potency,[7],inactive
same,Potency,[8],inactive
same,Potency,[10],inactive
Cc1c(C(=O)O)cccc1[N+](=O)[O-],Potency,[1],inactive
same,Potency,[2],inactive
same,Potency,[3],inactive
same,Potency,[4],inactive
same,Potency,[5],inactive
same,Potency,[6],inactive
same,Potency,[7],inactive
same,Potency,[8],inactive
same,Potency,[10],inactive
C[C@]12CC[C@H]3C(=CCc4cc(O)ccc43)[C@@H]1CCC2=O,Potency,[1],inactive
same,Potency,[2],inactive
same,Potency,[3],inactive
same,Potency,[4],inactive
same,Potency,[5],inactive
same,Potency,[6],inactive
same,Potency,[7],inactive
same,Potency,[8],inactive
same,Potency,[9],11 µM (active)
C=CC(=C)CCC=C(C)C,Potency,[1],inactive
same,Potency,[2],inactive
same,Potency,[3],inactive
same,Potency,[4],inactive
same,Potency,[5],inactive
same,Potency,[6],inactive
same,Potency,[7],inactive
same,Potency,[8],inactive
same,Potency,[9],inactive
Cc1cn[nH]c1,Potency,[1],inactive
same,Potency,[2],inactive
same,Potency,[3],inactive
same,Potency,[4],inactive
same,Potency,[5],inactive
same,Potency,[6],inactive
same,Potency,[7],inactive
same,Potency,[8],inactive
same,Potency,[10],inactive
same,Potency,[9],inactive
CCOC(=O)N1CCC(=C2c3ccc(Cl)cc3CCc3cccnc32)CC1,Potency,[1],inactive
same,Potency,[2],inactive
same,Potency,[3],inactive
same,Potency,[4],inactive
same,Potency,[5],inactive
same,Potency,[6],inactive
same,Potency,[7],inactive
same,Potency,[8],inactive
same,Potency,[10],inactive
Nc1cc(Cl)c([N+](=O)[O-])cc1O,Potency,[1],inactive
same,Potency,[2],inactive
same,Potency,[3],inactive
same,Potency,[4],inactive
same,Potency,[5],inactive
same,Potency,[6],inactive
same,Potency,[7],inactive
same,Potency,[8],inactive
same,Potency,[10],inactive
same,Potency,[9],inactive
CN(C)c1ccc(N=NS(=O)(=O)O)cc1,Potency,[1],inactive
same,Potency,[2],inactive
same,Potency,[3],inactive
same,Potency,[4],inactive
same,Potency,[5],inactive
same,Potency,[6],inactive
same,Potency,[7],inactive
same,Potency,[10],inactive
COc1cc(C(=O)NS(=O)(=O)c2ccccc2C)ccc1Cc1cn(C)c2ccc(NC(=O)OC3CCCC3)cc12,Potency,[1],inactive
same,Potency,[2],inactive
same,Potency,[3],inactive
same,Potency,[4],inactive
same,Potency,[5],inactive
same,Potency,[6],inactive
same,Potency,[7],inactive
same,Potency,[8],inactive
same,Potency,[10],inactive
same,Potency,[9],12 µM (active)
CC(C)N=C(N)/N=C(\N)Nc1ccc(Cl)cc1,"fluorescence, % of fluorescein",[1],-0.0268% [at 18.6 µM]
same,"fluorescence, % of fluorescent control",[2],-0.0312% [at 18.6 µM]
same,activity change,[3],"-0.0305% [at 18.6 µM, hits give high values]"
same,"fluorescence, % of fluorescent control",[4],-0.0425% [at 18.6 µM]
same,"fluorescence, % of Rose Bengal",[5],0.0381% [at 18.6 µM]
same,"fluorescence, % of fluorescent control",[6],-0.111% [at 18.6 µM]
same,"fluorescence, % of fluorescein control",[7],0.0037% [at 18.6 µM]
same,"fluorescence, % of fluorescent control",[8],0.176% [at 18.6 µM]
same,Potency,[10],inactive
same,Potency,[9],inactive
CC1CCCNC1 (stereo not given),Potency,[1],inactive
same,Potency,[2],inactive
same,Potency,[3],inactive
same,Potency,[4],inactive
same,Potency,[5],inactive
same,Potency,[6],inactive
same,Potency,[7],inactive
same,Potency,[8],inactive
same,Potency,[10],inactive
same,Potency,[9],inactive
CCc1cccc(C)c1,Potency,[1],inactive
same,Potency,[2],inactive
same,Potency,[3],inactive
same,Potency,[4],inactive
same,Potency,[5],inactive
same,Potency,[6],inactive
same,Potency,[7],inactive
same,Potency,[8],inactive
same,Potency,[10],inactive
same,Potency,[9],inactive
O=Cc1ccc(F)cc1,Potency,[1],inactive
same,Potency,[2],inactive
same,Potency,[3],inactive
same,Potency,[4],inactive
same,Potency,[5],inactive
same,Potency,[6],inactive
same,Potency,[7],inactive
same,Potency,[10],inactive
same,Potency,[9],inactive
O=Nc1ccc(NO)cc1,Potency,[1],inactive
same,Potency,[2],inactive
same,Potency,[3],inactive
same,Potency,[4],inactive
same,Potency,[5],inactive
same,Potency,[6],inactive
same,Potency,[8],inactive
same,Potency,[10],inactive
O=C(O)Cc1ccc(OCCNC[C@H](O)c2ccccc2)cc1,Potency,[1],inactive
same,Potency,[2],inactive
same,Potency,[3],inactive
same,Potency,[4],inactive
same,Potency,[5],inactive
same,Potency,[6],inactive
same,Potency,[7],inactive
same,Potency,[10],inactive
same,Potency,[9],inactive
O=C1Nc2ccc(Cl)cc2[C@@](C#CC2CC2)(C(F)(F)F)O1,Potency,[1],inactive
same,Potency,[2],inactive
same,Potency,[3],inactive
same,Potency,[4],inactive
same,Potency,[5],inactive
same,Potency,[6],inactive
same,Potency,[7],inactive
same,Potency,[10],inactive
same,Potency,[9],23.9 µM (active)
CCCCCCOc1ccc(O)cc1,Potency,[1],inactive
same,Potency,[2],inactive
same,Potency,[3],inactive
same,Potency,[4],inactive
same,Potency,[6],inactive
COc1cc(C=C2CCC/C(=C\c3ccc(O)c(OC)c3)C2=O)ccc1O,Potency,[1],inactive
same,Potency,[2],inactive
same,Potency,[3],inactive
same,Potency,[4],inactive
same,Potency,[5],inactive
same,Potency,[6],inactive
same,Potency,[8],inactive
CCCCCCCCCCCCN(CCO)CCO,Potency,[1],inactive
same,Potency,[2],inactive
same,Potency,[3],inactive
same,Potency,[4],inactive
same,Potency,[5],inactive
same,Potency,[6],inactive
same,Potency,[8],inactive
CC1(C)C(=O)N(Br)C(=O)N1Br,Potency,[1],inactive
same,Potency,[2],inactive
same,Potency,[3],inactive
same,Potency,[4],inactive
same,Potency,[5],inactive
same,Potency,[6],inactive
same,Potency,[7],inactive
same,Potency,[10],inactive
same,Potency,[9],inactive
COC(=O)C1=C(C)NC(C)=C(C(=O)OCCCN2CCC(c3ccccc3)(c3ccccc3)CC2)C1c1cccc([N+](=O)[O-])c1 (stereo not given),Potency,[1],inactive
same,Potency,[2],inactive
same,Potency,[3],inactive
same,Potency,[4],inactive
same,Potency,[6],inactive
same,Potency,[7],inactive
CC1=C(/C=C/C(C)=C/C=C/C(C)=C\C=O)C(C)(C)CCC1,Potency,[1],inactive
same,Potency,[2],inactive
same,Potency,[3],inactive
same,Potency,[4],inactive
same,Potency,[5],inactive
same,Potency,[6],inactive
same,Potency,[8],inactive
Nc1ncnc2c1ncn2[C@@H]1O[C@H](COP(=O)(O)O)[C@@H](O)[C@H]1O,Potency,[1],inactive
same,Potency,[2],inactive
same,Potency,[3],inactive
same,Potency,[4],inactive
same,Potency,[5],inactive
same,Potency,[6],inactive
same,Potency,[8],inactive
same,Potency,[10],inactive
